About 79,000 compounds went through this panel and 15% of them were active in at least one assay; those are over-represented in the sample as a whole. A number with no mark means an inactive call. Calls of active or inactive are those of the source. Rule as the data show it: active = growth inhibition above about 70%; inactive = the rest.

The text below walks through data of PubChem BioAssay (NCI).

The nature of assay [1]: NCI Yeast Anticancer Drug Screen. Data for the rad50 strain (AID 155).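 Also: 0% = growth of vehicle-only cultures of the same strain.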 The settings on record: S. cerevisiae rad50 strain growth inhibition, hits give high values. The gist of the method: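 Genetically altered yeast (DNA repair pathway); compound treatment; growth inhibition vs vehicle ctrl.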
The nature of assay [2]: NCI Yeast Anticancer Drug Screen. Data for the mec2-1 strain (AID 157). The following applies: S. cerevisiae mec2-1 strain, hits give high values. The essentials: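 Using mec2-1 yeast: add compound, measure growth, express inhibition versus vehicle-treated cultures.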
Assay [3] can be described thus: NCI Yeast Anticancer Drug Screen. Data for the sgs1 mgt1 strain (AID 161).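 Also: 0% = growth of cultures given vehicle only.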 The settings on record: S. cerevisiae sgs1 mgt1 strain, hits give high values. The essentials:
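Yeast cells carrying a defined DNA-repair defect were exposed to test compounds. Growth inhibition was measured relative to vehicle-treated controls.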

Assay [4] is described as follows: NCI Yeast Anticancer Drug Screen. Data for the cln2 rad14 strain (AID 165).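 Also: 0% = growth equal to vehicle treated cultures.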 The following applies: S. cerevisiae cln2 rad14 strain, hits give high values. The gist of the method:
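Yeast strain cln2 rad14, bearing defects in cell cycle control and DNA repair, serves as the test system; values reflect growth inhibition compared with vehicle.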

Assay [5] can be described thus: NCI Yeast Anticancer Drug Screen. Data for the bub3 strain (AID 167). The following applies: S. cerevisiae bub3 mutant strain, hits give high values. The gist of the method: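 Yeast carrying a defined mutation is treated with each compound, and growth is compared with that of vehicle-exposed cells to give inhibition.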
Assay [6] is described as follows: NCI Yeast Anticancer Drug Screen. Data for the mlh1 rad18 strain (AID 175). The following applies: S. cerevisiae mlh1 rad18 strain growth inhibition, hits give high values. The essentials: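 Steps: expose repair-defective yeast to compound; measure growth; express inhibition against vehicle-treated controls.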
The mark [7] stands for this setting: at 5.0 µM (retest, dose inferred, filed as 0.5).
Where [8] appears, read: at 50.0 µM (retest, dose inferred, filed as 5.0).

`CCOC(=O)/C(Cl)=C(\OCC)C(=O)OCC`: the growth inhibition is 14% in assay [1] (setting [7]); 10% in assay [1] (setting [8]); -6.4% in assay [1] (at 50.0 µM); 6% in assay [2] (setting [7]); 13% in assay [2] (setting [8]); 12.3% in assay [2] (at 50.0 µM). The growth inhibition is 2% in assay [3] (setting [7]); 19% in assay [3] (setting [8]); 20% in assay [3] (at 50.0 µM); -5% in assay [4] (setting [7]); 19% in assay [4] (setting [8]); 44.9% in assay [4] (at 50.0 µM). The growth inhibition in assay [5] (setting [7]) was -1%; in assay [5] (setting [8]), 8%; in assay [5] (at 50.0 µM), 26.4%; in assay [6] (setting [7]) it was 12%; in assay [6] (setting [8]) it was 22%; in assay [6] (at 50.0 µM), 21.1%.
Consider `CC(C)(C)c1cc(C(O)(C(F)(F)F)C(F)(F)F)c(S)c(C(O)(C(F)(F)F)C(F)(F)F)c1`, for which the growth inhibition is 8% in assay [1] (setting [7]); 98% (active) in assay [1] (setting [8]); 98.8% (active) in assay [1] (at 50.0 µM); -6% in assay [2] (setting [7]); 99% (active) in assay [2] (setting [8]); 99.3% (active) in assay [2] (at 50.0 µM). The growth inhibition was 9% in assay [3] (setting [7]); 98% (active) in assay [3] (setting [8]); 98.8% (active) in assay [3] (at 50.0 µM); 16% in assay [4] (setting [7]); 98% (active) in assay [4] (setting [8]); 99% (active) in assay [4] (at 50.0 µM). Moreover, the growth inhibition in assay [5] (setting [7]) is 7%; in assay [5] (setting [8]), 97% (active); in assay [5] (at 50.0 µM) it was 99% (active).
For `O=c1ccccn1CCc1cccc2cc(O)ccc12`, the growth inhibition in assay [1] (setting [7]) was -3%; in assay [1] (setting [8]) it was -1%; in assay [1] (at 50.0 µM), 12.9%; in assay [2] (setting [7]), -2%; in assay [2] (setting [8]) it was 4%; in assay [2] (at 50.0 µM), 9.25%. The growth inhibition in assay [3] (setting [7]) was -3%; in assay [3] (setting [8]), -3%; in assay [3] (at 50.0 µM), 10.6%; in assay [4] (setting [7]), -1%; in assay [4] (setting [8]) it was -12%; in assay [4] (at 50.0 µM), -12.3%. The results for the growth inhibition in assay [5] (setting [7]), in assay [5] (setting [8]) and in assay [5] (at 50.0 µM) were 0%, 4% and 71% (active), respectively.
As to `NC1CCCCC1N.O=S(=O)([O-])CCCN1CCN(CCO)CC1.O=S(=O)([O-])CCCN1CCN(CCO)CC1.[Pt+4]`, the growth inhibition was 8% in assay [1] (setting [7]); 98% (active) in assay [1] (setting [8]); -8.45% in assay [1] (at 50.0 µM); 8% in assay [2] (setting [7]); 99% (active) in assay [2] (setting [8]); -9.95% in assay [2] (at 50.0 µM). For the same molecule, the growth inhibition is 12% in assay [3] (setting [7]); 98% (active) in assay [3] (setting [8]); 23.1% in assay [3] (at 50.0 µM); 44% in assay [4] (setting [7]); 66% in assay [4] (setting [8]); -15.8% in assay [4] (at 50.0 µM). For the same molecule, the growth inhibition in assay [5] (setting [7]) was -24%; in assay [5] (setting [8]), 97% (active); in assay [5] (at 50.0 µM), -2.7%; in assay [6] (setting [7]) it was 16%; in assay [6] (setting [8]), 98% (active); in assay [6] (at 50.0 µM), 24.4%.
Take `CCCCCCCCC1CCNCC1`: the growth inhibition was 39% in assay [1] (setting [7]); 28% in assay [1] (setting [8]); 85.5% (active) in assay [1] (at 50.0 µM); -6% in assay [2] (setting [7]); 47% in assay [2] (setting [8]); 87.7% (active) in assay [2] (at 50.0 µM). The growth inhibition in assay [3] (setting [7]) was 26%; in assay [3] (setting [8]), 71% (active); in assay [3] (at 50.0 µM), 92.2% (active); in assay [4] (setting [7]), 33%; in assay [4] (setting [8]), 38%; in assay [4] (at 50.0 µM), 72.5% (active). The growth inhibition is 36% in assay [5] (setting [7]); 62% in assay [5] (setting [8]); 90.3% (active) in assay [5] (at 50.0 µM); 20% in assay [6] (setting [7]); 23% in assay [6] (setting [8]); 89.8% (active) in assay [6] (at 50.0 µM).
In the case of `C#CC(NCCC(C)CC(C)(C)C)C(C)C` (stereo unspecified), the growth inhibition in assay [1] (setting [7]) is -4%; in assay [1] (setting [8]), -62%; in assay [1] (at 50.0 µM), 83.3% (active); in assay [2] (setting [7]) it was 2%; in assay [2] (setting [8]), -31%; in assay [2] (at 50.0 µM), 36.2%. For the same molecule, the growth inhibition in assay [3] (setting [7]) is -3%; in assay [3] (setting [8]) it was -22%; in assay [3] (at 50.0 µM), 87.7% (active); in assay [4] (setting [7]), -2%; in assay [4] (setting [8]) it was -14%; in assay [4] (at 50.0 µM) it was 21.4%. The growth inhibition in assay [5] (setting [7]) was -14%; in assay [5] (setting [8]), -68%; in assay [5] (at 50.0 µM), 29.6%; in assay [6] (setting [7]), -3%; in assay [6] (setting [8]) it was -43%; in assay [6] (at 50.0 µM) it was 65.2%.
Turning to `O=C(/C=C\c1ccccc1)N1c2ccccc2CC1c1c[nH]c2ccccc12` (stereo unspecified), the growth inhibition is -10% in assay [1] (setting [7]); 11% in assay [1] (setting [8]); 6.35% in assay [1] (at 50.0 µM); -1% in assay [2] (setting [7]); 17% in assay [2] (setting [8]); -1.7% in assay [2] (at 50.0 µM). Also, the growth inhibition in assay [3] (setting [7]) was 4%; in assay [3] (setting [8]) it was 19%; in assay [3] (at 50.0 µM), 10.3%; in assay [4] (setting [7]) it was -1%; in assay [4] (setting [8]) it was 1%; in assay [4] (at 50.0 µM) it was 36.9%. The growth inhibition is 20% in assay [5] (setting [7]); 41% in assay [5] (setting [8]); -2.1% in assay [5] (at 50.0 µM); 7% in assay [6] (setting [7]); 11% in assay [6] (setting [8]); 12.2% in assay [6] (at 50.0 µM).
Turning to `CCCCCCCNc1ccc2c(cc1=O)C(NC(C)=O)CCc1cc(OC)c(OC)c(OC)c1-2` (stereo unspecified), the growth inhibition in assay [1] (setting [7]) was 17%; in assay [1] (setting [8]) it was 96% (active); in assay [1] (at 50.0 µM) it was 91.5% (active); in assay [2] (setting [7]), 8%; in assay [2] (setting [8]), 98% (active); in assay [2] (at 50.0 µM) it was 16.8%. Besides, the growth inhibition is 9% in assay [3] (setting [7]); 99% (active) in assay [3] (setting [8]); 98.8% (active) in assay [3] (at 50.0 µM); 7% in assay [4] (setting [7]); 95% (active) in assay [4] (setting [8]); 30.8% in assay [4] (at 50.0 µM). Further, the growth inhibition was 4% in assay [5] (setting [7]); 97% (active) in assay [5] (setting [8]); 16.9% in assay [5] (at 50.0 µM); 13% in assay [6] (setting [7]); 97% (active) in assay [6] (setting [8]); 7.55% in assay [6] (at 50.0 µM).
As for `C/C(=N\NC(=S)N1CCN(c2ccccn2)CC1)c1ccccn1`, the growth inhibition is 46% in assay [1] (setting [7]); 99% (active) in assay [1] (setting [8]); 87.7% (active) in assay [1] (at 50.0 µM); 35% in assay [2] (setting [7]); 100% (active) in assay [2] (setting [8]); 90.2% (active) in assay [2] (at 50.0 µM). Also, the growth inhibition is 35% in assay [3] (setting [7]); 99% (active) in assay [3] (setting [8]); 89.8% (active) in assay [3] (at 50.0 µM); 21% in assay [4] (setting [7]); 98% (active) in assay [4] (setting [8]); 83.2% (active) in assay [4] (at 50.0 µM). Also, the values for the growth inhibition in assay [5] (setting [7]), in assay [5] (setting [8]) and in assay [5] (at 50.0 µM) were 63%, 100% (active) and 90.1% (active), respectively.
Consider `Cc1cc2c(cc1C)[n+](=O)c(C(=O)C/C(=N/NC(=O)CC#N)C(=O)Nc1ccccc1C(F)(F)F)c(C)n2[O-]`, for which the growth inhibition was 53% in assay [1] (setting [7]); 53% in assay [1] (setting [8]); 92.4% (active) in assay [1] (at 50.0 µM); 57% in assay [2] (setting [7]); 57% in assay [2] (setting [8]); 91% (active) in assay [2] (at 50.0 µM). For the same molecule, the growth inhibition was 58% in assay [3] (setting [7]); 58% in assay [3] (setting [8]); 91.8% (active) in assay [3] (at 50.0 µM); 38% in assay [4] (setting [7]); 38% in assay [4] (setting [8]); 91.5% (active) in assay [4] (at 50.0 µM). In addition, the growth inhibition in assay [5] (setting [7]) is 46%; in assay [5] (setting [8]), 46%; in assay [5] (at 50.0 µM), 94% (active); in assay [6] (setting [7]), 54%; in assay [6] (setting [8]) it was 54%; in assay [6] (at 50.0 µM), 90.8% (active).
